Screening results: PubChem, National Center for Advancing Translational Sciences (NCATS)
SNCA viab count = cell viability loss counter-screen; Potency, µM (titrated, usually from 57.1 µM), for inactives: at the highest dose activity change, negative = cytotoxicity, actives largely listed as cytotoxic; HEK-293-SNCA-luc viability, GF-AFC fluorescence, 24 h; AID 1671193; 150,000 tested, 0.12% active;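 also: 0% = DMSO-treated cells and -100% = medium-only wells without cells; nearly all actives have a fitted effect of over 30% in size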
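HEK-293-SNCA-luc cells (1500/well) plated 24 h, then exposed 24 h to a dilution series; GF-AFC added 30 min at 37C, fluorescence 405/540 nm; normalised to medium-only and DMSO wells, Hill fit.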
hNpr1 antagonist = blocks ANP-stimulated signaling of human Npr1 receptor. HEK293 hNpr1 GloSensor cGMP, ANP-stimulated luminescence. 76,000 tested, 1.6% active. Potency, µM (top dose mostly 46.3 µM), for the others: at the highest dose activity change, negative = inhibition, usual class: inhibitors. P16066; calls by dose curve; also: nearly all actives have a fitted effect of over 60% in size
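HEK293 cells stably expressing human Npr1 and cGMP GloSensor pGS-40F, loaded 2 h with 2% GloSensor reagent, given compound 30 min at room temperature. Luminescence read before and 20 min after 0.1 nM hNppA.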
HEK cytotox = cytotoxic compounds in HEK 293 cells. 94,000 tested, 6.6% active. Potency, µM (doses to about 115 µM), inactives show at the top dose activity change, negative = cytotoxicity, hits mostly inhibitors. AID 1345083. HEK 293 viability, ATP luminescence (CellTiter-Glo), 48-72 h; also: nearly all actives have a fitted effect of over 60% in size
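Cytotoxicity was scored by loss of ATP-coupled luminescence (CellTiter-Glo) in HEK 293 cells. Compound treatment ran 48 or 72 hr at 37 degree Celsius, 5% CO2, 95% humidity.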
SNCA expr inhib = reduces expression of the alpha-synuclein gene. HEK-293 SNCA-luciferase knock-in, luminescence, 24 h. Potency, µM (highest dose often 57.2 µM), for inactives: at the highest dose activity change, negative = inhibition, hits mostly inhibitors. 140,000 tested, 0.17% active;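 also: plate controls were DMSO cells for no effect and cell-free wells for full effect; nearly all actives have a fitted effect of over 45% in size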
3T3 cytotox = kills NIH 3T3 cells; Potency, µM (titrated, usually from 96.7 µM), for inactives: top-dose activity change, negative = cytotoxicity, usual class: inhibitors; 94,000 tested, 4.3% active; NIH 3T3 viability, CellTiter-Glo ATP luminescence, 48-72 h; AID 1345082; also: nearly all actives have a fitted effect of over 55% in size
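Mouse fibroblast NIH 3T3 cells, 400 per well, received compound via pintool and were incubated for 48 or 72 hr prior to CellTiter-Glo ATP luminescence measurement.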
FLuc inh = Photinus pyralis luciferase inhibition; P08659; purified P. pyralis luciferase, luminescence, biochemical; AID 1347043; Potency, µM (doses to about 115 µM), usual class: inhibitors; 76,000 tested, 2.5% active; also: nearly all actives have a fitted effect of over 65% in size
Target sequence (P08659 whole entry, looked up): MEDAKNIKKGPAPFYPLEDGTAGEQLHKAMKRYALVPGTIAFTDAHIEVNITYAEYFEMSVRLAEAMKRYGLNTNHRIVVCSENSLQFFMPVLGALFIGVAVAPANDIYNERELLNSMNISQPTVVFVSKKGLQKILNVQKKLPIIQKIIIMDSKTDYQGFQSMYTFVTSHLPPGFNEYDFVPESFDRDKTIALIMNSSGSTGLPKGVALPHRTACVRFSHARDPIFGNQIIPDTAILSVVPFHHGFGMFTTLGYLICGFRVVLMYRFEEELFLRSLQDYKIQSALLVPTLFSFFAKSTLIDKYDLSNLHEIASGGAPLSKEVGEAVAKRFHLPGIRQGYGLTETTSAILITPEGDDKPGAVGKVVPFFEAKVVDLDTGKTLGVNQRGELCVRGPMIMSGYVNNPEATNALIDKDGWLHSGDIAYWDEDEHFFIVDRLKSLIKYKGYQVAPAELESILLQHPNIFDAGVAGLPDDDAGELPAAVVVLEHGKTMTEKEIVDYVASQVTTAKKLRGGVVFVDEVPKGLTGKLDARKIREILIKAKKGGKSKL
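Luminescence read by CCD imaging after purified firefly luciferase (10nM final) was added to substrate buffer holding 10uM D-luciferin and 10uM ATP, pH 7.5, pre-dosed with compound.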
Starred values were filed as active, the others as inactive; [ ] = remark or other dose. Only some compounds are listed: those with a hit (about 7.4% of all), similar ones and a draw of the others. Unless noted, calls follow the shape of the dose curve; as a rule, active = well fitted curve in the direction sought with a large enough effect; inconclusive = small, poorly fitted or top-dose-only effect, or another doubt; inactive = no such curve, though single readings can be large; an effect the other way counts as inactive or inconclusive. Unless noted, % is scaled to controls: 0 for no effect and ±100 for the full control effect; potency is read from the fitted curve at half-maximal effect.

For COc1cccc([S+](=O)([O-])NC2CCN(c3ccc4nnc(-c5ccccc5)n4n3)CC2)c1 the results were HEK cytotox 25µM* and 3T3 cytotox 14µM*.
For COc1cc(F)ccc1-c1cc2c(nc1-c1ccccc1)nc(C(=O)NCCN(C)C)n2C the results were SNCA viab count -13%, hNpr1 antagonist -4%, HEK cytotox 32µM*, SNCA expr inhib -16%, 3T3 cytotox 20µM* and FLuc inh inactive.
`CNC(=O)C1(N2CCC[C@H]2C(=O)NCCOC)CCOCC1` gave SNCA viab count 4%[87.6 µM], hNpr1 antagonist 2%[70.6 µM], HEK cytotox 0%[172 µM], SNCA expr inhib 7%[87.6 µM], 3T3 cytotox 4%[174 µM] and FLuc inh inactive.
Screening Cc1ccc(-c2cc(-c3ccncc3)c3cncn3c2)cn1 returned SNCA viab count -13%[87.6 µM], hNpr1 antagonist 0%[70.6 µM], HEK cytotox inconclusive, SNCA expr inhib -21%[87.6 µM], 3T3 cytotox inconclusive and FLuc inh inactive.
For CC(C)=CCC/C(C)=C/CO[C@@H]1O[C@H](CO[C@@H]2O[C@@H](CO)[C@H](O)[C@H]2O)[C@@H](O)[C@H](O)[C@H]1O the results were SNCA viab count -5%[23.9 µM].
`O=C(NC1CCCC1)C1CCN(c2nccc(Nc3ccccc3F)n2)CC1` gave SNCA viab count 2%, HEK cytotox inconclusive, SNCA expr inhib -6% and 3T3 cytotox inconclusive.
For CC1CCC(=O)CC(SCC(O)C(=O)O)CCC(=O)O1 (stereo not given) the results were SNCA viab count -19%.
Screening O=C1NC(=NC2CCCC2)C2(CCN([S+](=O)([O-])c3cccc(C(F)(F)F)c3)C2)N1c1cccnc1 (stereo not given) returned SNCA viab count 3%, hNpr1 antagonist 37%, HEK cytotox -4%, SNCA expr inhib 30%, 3T3 cytotox -13% and FLuc inh inactive.
O=C1CC(c2ccccc2)N(C(=O)C2CC2)CCCN(S(=O)(=O)Cc2ccccc2)CCN1 (stereo not given) was read as SNCA viab count -16%, hNpr1 antagonist -1%, HEK cytotox -14%, SNCA expr inhib 3%, 3T3 cytotox -22% and FLuc inh inactive.
Screening O=C(NCC1CCN(c2cc(-c3ccccc3)[nH]n2)CC1)c1n[nH]c2c1CCCC2 returned SNCA viab count -14%, hNpr1 antagonist inconclusive, HEK cytotox inconclusive, SNCA expr inhib -29%, 3T3 cytotox 32µM* and FLuc inh inconclusive.
`COc1ccc(CN2CC[C@@H](CO)N(C)c3nc(C)ccc3C2)cc1` gave SNCA viab count -4%[87.6 µM], hNpr1 antagonist -1%[70.6 µM], HEK cytotox inconclusive, SNCA expr inhib -1%[87.6 µM], 3T3 cytotox -20%[174 µM] and FLuc inh inactive.
For CNC(=O)c1cc(-c2cnn(C)c2)cc2c1OCCN2Cc1cccnc1 the results were SNCA viab count -2%[87.6 µM], hNpr1 antagonist 2%[70.6 µM], HEK cytotox inactive, SNCA expr inhib 33%[87.6 µM], 3T3 cytotox 40µM* and FLuc inh inactive.
CC(C)Oc1ccc(CN2CCC(CO)(Cc3ccccc3Cl)CC2)cc1CO was read as SNCA viab count -4%, hNpr1 antagonist 0%, HEK cytotox inconclusive, SNCA expr inhib -20%, 3T3 cytotox 25µM* and FLuc inh inactive.
`Clc1ccc(Oc2cccc(CN3CCN(C4CCNC4)CC3)c2)cc1` (stereo not given) gave SNCA viab count 1%, hNpr1 antagonist 3%, HEK cytotox 28µM*, SNCA expr inhib 15%, 3T3 cytotox 28µM* and FLuc inh inactive.
Screening COc1ccccc1NC(=O)c1c(OC)cc(=O)n2c1CCCC2 returned SNCA viab count 5%, hNpr1 antagonist -6%, HEK cytotox -3%, SNCA expr inhib inconclusive, 3T3 cytotox -14% and FLuc inh inactive.
For Cc1nn(-c2ccccc2)c2c1C(C)N(CC1CN(C(=O)c3ccc4c(c3)OCO4)C1)C2=O (stereo not given) the results were HEK cytotox inconclusive and 3T3 cytotox 20µM*.
CC1(COCC2CC2)COc2ccc(C(=O)Nc3ccccc3)cc2N1 (stereo not given) was read as SNCA viab count -12%[87.6 µM], hNpr1 antagonist -30%[70.6 µM], HEK cytotox inconclusive, SNCA expr inhib 8%[87.6 µM], 3T3 cytotox inconclusive and FLuc inh 22µM*.
Cc1nc(CC2CCN(C(=O)C3CCC3)CC2)n[nH]1 was read as SNCA viab count -1%, hNpr1 antagonist 16%, HEK cytotox 2%, SNCA expr inhib 6%, 3T3 cytotox inactive and FLuc inh inactive.
Screening Clc1cc(NC2CCCCCC2)n2nccc2n1 returned SNCA viab count 19%[87.6 µM], hNpr1 antagonist 4%[70.6 µM], HEK cytotox 89µM*, SNCA expr inhib 22%[87.6 µM], 3T3 cytotox inconclusive and FLuc inh inactive.
Cn1cc(CC(=O)N2CCCc3ncc(C(=O)N4CCCC[C@@H]4Cc4ccccc4)cc32)c2ccccc21 was read as SNCA viab count inconclusive, hNpr1 antagonist -29%, HEK cytotox 40µM*, SNCA expr inhib inconclusive, 3T3 cytotox inconclusive and FLuc inh inactive.
For COc1ccc(-c2cc3c(ccn3C)c(C(=O)NCCC(N)=O)n2)cc1OC the results were SNCA viab count 3%[87.6 µM], hNpr1 antagonist 0%[70.6 µM], HEK cytotox -11%[172 µM], SNCA expr inhib inconclusive, 3T3 cytotox inconclusive and FLuc inh inconclusive.
Screening Fc1ccc2nc(CO[C@H]3CN(Cc4ccc5ccccc5n4)C[C@H]3F)[nH]c2c1 returned SNCA viab count -13%[87.6 µM], hNpr1 antagonist inconclusive, HEK cytotox 89µM*, SNCA expr inhib 13%[87.6 µM], 3T3 cytotox inconclusive and FLuc inh inconclusive.
Screening COc1ccc(-c2[nH]nc3ncc(-c4ccc(OC)nc4)nc23)c(C)c1 returned SNCA viab count -8%[87.6 µM], hNpr1 antagonist 4%[70.6 µM], HEK cytotox 22µM*, SNCA expr inhib inconclusive, 3T3 cytotox inconclusive and FLuc inh inactive.
For CCCNC(=O)N1CCCCCNC(=O)[C@@H]2CCCC[C@@H]21 the results were SNCA viab count 9%, hNpr1 antagonist -8%, HEK cytotox -3%, SNCA expr inhib 10%, 3T3 cytotox -11% and FLuc inh inactive.
`COCC(=O)NC1CCN(Cc2cccc(-c3ccccc3OC)c2)CC1` gave SNCA viab count 4%, HEK cytotox inactive, SNCA expr inhib 6% and 3T3 cytotox -21%.
